Consider 109 compounds from PubChem BioAssay AID686979 (National Center for Advancing Translational Sciences (NCATS), 2013).

Hit rate of the full screen: of about 420,000 compounds, about 50,000 (12%) were called active. Entries that show only a call come without a potency. Roughly 26% stayed inconclusive and do not appear here. The full list was thinned out, with actives kept by preference. Unmarked numbers belong to inactive results. Calls follow the shape of the dose curve; as a rule, active = well fitted inhibition curve with a large enough effect; inconclusive = small, poorly fitted or top-dose-only effect; inactive = flat fitted curve, though single readings scatter. Where a SMILES comes first, the peptide text is derived from it. [ ]: non-standard residue; d: D form. The star is where a group is joined. PhAc = O=C(Cc1ccccc1)*
Potency is read from the fitted curve at half-maximal effect.

The assay can be described thus: qHTS for Inhibitors of human tyrosyl-DNA phosphodiesterase 1 (TDP1): qHTS in cells in presence of CPT. Also: nearly all actives have a fitted effect of over 55% in size. As to conditions: chicken DT40 Tdp1-/-;hTDP1 cells + 20 nM CPT, ATP luminescence, 48 h; series mostly up to 46.2 µM. The gist of the method:
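Chicken DT40 Tdp1-/- cells complemented with human TDP1, 400 cells/well, exposed to compounds plus 20 nM camptothecin for at least 48 h at 37 C; viability read as ATP content by CellTiter-Glo luminescence.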
Background: qHTS replaces the single test concentration by a dilution series.
With `O=C(c1c(Cl)cccc1Cl)N1CCN(c2cccc3[nH]ccc23)CC1`, the Potency result is “inactive”.

On to `CCOCCCN(C)C1CCN(C(=O)c2oc3ccccc3c2NC(=O)Cc2cccc([N+](=O)[O-])c2)CC1`, for which the Potency result was “inactive”. In the case of `COc1ccccc1CNC(=O)COC(=O)CNS(=O)(=O)c1ccc(NC(C)=O)cc1`, the Potency result was “inactive”.

As for `COc1ccccc1NS(=O)(=O)c1ccc(C)c(C(=O)NNC(=O)c2csc(N3CCOCC3)n2)c1`, the Potency result was “inactive”. Turning to `CCC(=O)N1CCc2cc(S(=O)(=O)NCCC(=O)Nc3cccc(C)c3C)ccc21`, the Potency result was “inactive”.

As for `COc1cc(CN2CCC(n3nccc3NC(=O)CCCc3ccccc3)CC2)ccc1O`, the Potency entry is “inactive”. Take `Cc1oc2ccc(O)c(CN3CCOCC3)c2c1C(=O)Nc1cccc(Cl)c1C`: the Potency was 11.6 µM (active).

As to `COc1ccc(C(=O)NCCn2nc(C)cc2C)cc1OC1CCN(C(C)=O)CC1`, the Potency entry was “inactive”. On the same count and under the same terms, for `CCOC(=O)C1(C)NC(c2ccco2)C2C(=O)N(c3ccccc3)C(=O)C21` (centres undefined) the value was “inactive”; for `CC(Sc1nnc(COc2ccccc2)n1-c1ccccc1)C(=O)O` (centres undefined), “inactive”; for `COc1cccc(NC(=O)NCc2ccc(F)cc2)c1`, “inactive”. Turning to `CC(OC(=O)/C=C/c1ccccc1)C(=O)NC1CCCCC1C` (centres undefined), the Potency result is “inactive”. Still for that read-out and setting: for `Cc1ccc(S(=O)(=O)N(Cc2ccccc2)c2ccccn2)cc1[N+](=O)[O-]` the value was “inactive”; for `COc1ccc(CCC(=O)N2CCN(S(=O)(=O)c3ccc(OC)cc3)CC2)cc1`, “inactive”.

`Cc1ccnc(N2CCCC(C(=O)Nc3cc(F)ccc3C)C2)n1` (centres undefined): the Potency entry is “inactive”.

Regarding `CCOc1cc(NC(=O)c2ccccc2C(=O)O)c(OCC)cc1NC(=O)c1ccccc1F`, the Potency entry is “inactive”. Still for that read-out and setting: for `O=C(Nc1ccc([N+](=O)[O-])cc1)OCCc1ccccn1` the value was “inactive”; for `NC(=O)N1CCCC1C(=O)Nc1ccc(Cl)c(Cl)c1` (centres undefined), “inactive”.

For the compound `O=C(Nc1ccc(S(=O)(=O)Nc2ncccn2)cc1)C12CC3CC(CC(C3)C1)C2`, the Potency result is “inactive”. Same read-out and setting: as for `O=C(c1cccc(C(=O)N2CCN(c3ccc(F)cc3)CC2)c1)N1CCN(c2ccc(F)cc2)CC1`, the figure is 14.6 µM (active); as for `COc1ccccc1Nc1nnc(SC(C)C(=O)NC2CC2)s1` (centres undefined), “inactive”; as for `CCCCOc1ccc(C(=O)Nc2cccc(-c3nc4ccccc4o3)c2C)cc1`, “inactive”. Regarding `Cc1cc(OCC(=O)Nc2c(C)n(C)n(-c3ccccc3)c2=O)ccc1[N+](=O)[O-]`, the Potency entry is “inactive”. As for `COc1ccc(C2CC(c3ccc(C)cc3)Nc3nc(N)nn32)cc1` (centres undefined), the Potency entry is “inactive”. Turning to `Cc1ccccc1NC(=O)Cc1nc(COC(=O)c2cccnc2Cl)cs1`, the Potency entry was “inactive”. Take `CC1CCN(Cc2nc(-c3ccc(Cl)cc3)no2)CC1`: the Potency entry is “inactive”. On the same count and under the same terms, for `CCCOc1ccc(Cn2c(O)cc(=O)[nH]c2=O)cc1` the value was “inactive”; for `CC(=O)Nc1ccc(SCC(=O)NC(=O)c2ccc(Cl)cc2)cc1`, “inactive”. Still for that read-out and setting: for `COC(=O)COc1cccc2c(=O)n(CC(=O)NCc3ccccc3)ccc12` the value was 1.84 µM (active). Still for that read-out and setting: for `COC(=O)COc1ccc2c(c1C)O/C(=C\c1ccco1)C2=O` the value was “inactive”; for `CN1OC[C@@H]2CN(S(=O)(=O)c3cccc(C(F)(F)F)c3)[C@H](c3ccc(-c4cc5ccccc5o4)cc3)C[C@@H]21`, “inactive”; for `CCCCN(CC)CCCNC(=O)c1ccc(CSc2nc3ccncc3[nH]2)cc1`, “inactive”.

As to `Cc1cc(C(=O)COc2ccccc2Cl)c(C)n1C1CC1`, the Potency was 13 µM (active).

For `CN(C(=O)COC(=O)c1cc(=O)[nH]c2ccccc12)C1CCCCC1`, the Potency result was “inactive”. On the same count and under the same terms, for `CCOc1c(CNCc2ccc(C(=O)O)cc2)cccc1OC` the value was “inactive”. Still for that read-out and setting: as for `CC1CN(C(=O)c2cccc(NS(=O)(=O)c3ccc(Br)cc3)c2)CC(C)O1` (centres undefined), the entry is “inactive”; as for `COc1cc2c(-c3ccc4c(c3)OCO4)c(-c3ccsc3)oc(=O)c2cc1OC`, 16.4 µM (active).

With `CCN(CC(=O)Nc1c(F)cccc1F)C(=O)c1ccc(S(=O)(=O)N2CCCCC2)cc1`, the Potency entry is “inactive”. The same measure, in the same setting: as for `CCC1(CC)Cc2ccccc2-c2nc3ccccc3c(=O)n21`, the figure is 18.4 µM (active); as for `O=C(CCc1ccccc1)NNC(=O)COc1ccc(Cl)cc1`, “inactive”.

Take `CCOc1ccccc1NC(=S)N1CCN(c2cccc(C)c2C)CC1`: the Potency is 11.6 µM (active).

As to `CN1C(=O)c2[nH]nc(-c3ccc(F)cc3)c2C1c1ccccn1` (centres undefined), the Potency result is “inactive”. Still for that read-out and setting: for `COc1ccccc1NC(=O)CN1C(=O)c2ccccc2Sc2ccc(C(=O)N3CCCC3)cc21` the value was “inactive”; for `O=c1[nH]c(-c2cccs2)nc2ccccc12`, “inactive”. Still for that read-out and setting: for `CC(C)C[C@@H](NC(=O)[C@H]1CCCN1C(=O)Cc1ccccc1)C(N)=O` (PhAc-[dP]-[dL]-NH2) the value was “inactive”. On the same count and under the same terms, as for `COc1ccc(-c2cc(=O)c3c(O)cc(O[C@@H]4O[C@H](CO[C@@H]5O[C@@H](C)[C@H](O)[C@@H](O)[C@H]5O)[C@@H](O)[C@H](O)[C@H]4O)cc3o2)cc1O`, the entry is “inactive”. On to `Cc1ccc2c(=O)c(C(=O)c3ccc(F)cc3)cn(CC(=O)NC3CCCCC3)c2n1`, for which the Potency entry was “inactive”. Consider `O=C(CN1C(=O)S/C(=C\c2ccccc2F)C1=O)NCCCn1ccnc1`, for which the Potency entry was “inactive”. Same read-out and setting: for `COC(=O)[C@H](Cc1ccccc1)NC(=O)Nc1ccc(OC)cc1` the value was “inactive”. Still for that read-out and setting: for `COc1ccc(CNC(=O)CSc2n[nH]c(-c3ccc(F)cc3)n2)cc1` the value was “inactive”. The same measure, in the same setting: for `CCn1c(NCCc2ccc(OC)c(OC)c2)nc2c1c(=O)n(C)c(=O)n2C` the value was 9.2 µM (active). With `COc1cc(=O)n2c(c1C(=O)NCc1ccco1)CCN(Cc1ccccc1)CC2`, the activity change, negative = growth inhibition is 13.5% [at 9.04 µM]. For the compound `Cc1ccc(S(=O)(=O)N2CCC(Oc3ccc(-n4cnnn4)cc3)CC2)cc1`, the Potency result is “inactive”. Consider `COc1ccc(S(=O)(=O)N2CCC(C(=O)NCc3ccco3)CC2)cc1C`, for which the Potency entry is “inactive”. Same read-out and setting: as for `COc1cccc(C(=O)Nc2c3c(nn2-c2cccc(C)c2C)CS(=O)(=O)C3)c1OC`, the figure is 35.5 µM (active); as for `COc1ccc(OC)c(CN2CCN(C(=O)CNC(=O)c3cc(C)cc(C)c3)CC2)c1`, “inactive”. Same read-out and setting: for `O=C(NCc1ccco1)/C(=C/c1ccco1)NC(=O)c1ccccc1` the value was “inactive”.

As to `Oc1[nH]c2ccccc2c1N=Nc1c(F)c(F)c(F)c(F)c1F`, the Potency was 8.2 µM (active). Same read-out and setting: for `Cc1ccc(NC(=O)CSc2nc3c(c(=O)[nH]2)CN(Cc2ccc4c(c2)OCO4)CC3)cc1C` the value was “inactive”. On to `CCOC(=O)C(C)Sc1nnc(CSc2nc3nc(C)cc(C)n3n2)o1` (centres undefined), for which the Potency entry is “inactive”.

In the case of `COc1ccc(/C(C)=N/NC(=O)c2ccc3nc[nH]c3c2)cc1`, the Potency result is “inactive”.

Take `Cc1cc(NC(=O)c2ccccc2C)no1`: the Potency result is “inactive”. On the same count and under the same terms, as for `CC1CCCN(S(=O)(=O)c2ccc3[nH]c(=O)cc(C(=O)NCCc4ccc(Cl)cc4)c3c2)C1` (centres undefined), the entry is “inactive”; as for `CC(C)N(c1ccccc1)c1ncnc(NCCC(=O)O)c1[N+](=O)[O-]`, “inactive”; as for `O=C(CSc1cn(CC(=O)N2CCOCC2)c2ccccc12)Nc1ccccc1`, “inactive”. With `CC(=O)Nc1ccc(-c2cn3cccnc3n2)cc1`, the Potency entry is “inactive”.

On to `Cc1cc(-c2n[nH]c(=S)n2/N=C/c2ccco2)n[nH]1`, for which the Potency entry was “inactive”. Take `Nc1cc(=O)nc(SCc2ccccc2)n1Cc1ccco1`: the Potency entry is “inactive”. The same measure, in the same setting: for `O=C(O)CSCc1ccc(C(=O)O)o1` the value was “inactive”. The same measure, in the same setting: for `O=C(Cc1ccccc1)NNC1CC(=O)N(c2ccc(Br)cc2)C1=O` (centres undefined) the value was “inactive”. With `CN1C2CCC1CC(NC(=O)c1ccc([N+](=O)[O-])cc1)C2` (centres undefined), the Potency result is “inactive”. Take `C/C(=N\NC(=O)c1ccc2ccccc2c1)c1cccnc1`: the Potency entry is “inactive”. The same measure, in the same setting: for `Cc1ccc(C)c(S(=O)(=O)c2nnn3c2nc(N2CCOCC2)c2sccc23)c1` the value was 23.1 µM (active); for `O=S1(=O)CSCS(=O)(=O)C1`, “inactive”.

In the case of `Cc1cc(C)c(NC(=O)C[N+](C)(C)CC(O)COc2cccc3ccccc23)c(C)c1` (centres undefined), the Potency is 18.4 µM (active). As to `O=C(Cc1coc2ccc3ccccc3c12)NCc1cccs1`, the Potency entry was “inactive”. Regarding `O=C(O)c1ccc(CSc2nc3cccnc3n2Cc2cccc(F)c2)cc1`, the Potency entry is “inactive”.

For the compound `Cc1ccc(C(CNC(=O)Nc2ccccc2)N2CCN(C)CC2)cc1` (centres undefined), the Potency entry is “inactive”. `O=C(CSc1nnc(Cn2cnc3ccccc32)o1)c1ccccc1`: the Potency was 11.6 µM (active). `Cc1noc(C)c1-c1ccc(C(=O)NCc2ccncc2)c2occc12`: the Potency is 9.2 µM (active).

Consider `O=C(O)c1ccccc1-c1ccccc1C(=O)Nc1cccc2ccccc12`, for which the Potency entry is “inactive”.

In the case of `COc1ccc(-c2csc3nc(-c4ccccc4F)oc(=O)c23)cc1OC`, the Potency is 18.4 µM (active).

Regarding `COc1ccc(OC)c(C(O)c2nc3ccccc3n2C)c1` (centres undefined), the Potency entry was “inactive”. Take `Cc1ccc(C(C)NC(=O)Cn2nc(C)c([N+](=O)[O-])c2C)cc1` (centres undefined): the Potency entry was “inactive”.

Regarding `CC(C)CNC(=S)NNC(=O)c1ccccc1OC(F)F`, the Potency entry was “inactive”. Still for that read-out and setting: as for `CCc1nc2c(OCC(=O)C(C)(C)C)cccn2c1N(C)C(=O)c1ccccc1F`, the entry is “inactive”; as for `COc1cc2c(cc1O)C(SC)=NC(C)(C)C2`, 25.9 µM (active); as for `CC(C)[C@@H]1NC(=O)c2cc([N+](=O)[O-])cc(I)c2NCCC[C@@H](C(=O)NC(CC(=O)O)C(N)=O)NC(=O)[C@H](CO)NC1=O` (some centres undefined), “inactive”. On the same count and under the same terms, for `O=C(O)C1CCCN1c1nc(Cl)ccc1[N+](=O)[O-]` (centres undefined) the value was “inactive”. In the case of `CCCCN(C)CCCNC(=O)c1cc(-c2cccs2)nc2ccccc12`, the Potency was 29.1 µM (active). As for `O=C(Nc1ccc(F)cc1)N1CCCC(c2nc3c(nnn3Cc3ccccc3Cl)c(=O)[nH]2)C1` (centres undefined), the Potency was 20.6 µM (active). Same read-out and setting: as for `COc1ccc(NS(=O)(=O)c2cc(NC(=O)c3ccc(S(=O)(=O)N(C)C)cc3)ccc2N2CCOCC2)cc1`, the entry is “inactive”; as for `CCOC(=O)N1CCC(N2Cc3cccc(C(=O)Nc4ccc(S(=O)(=O)N(CC)CC)cc4)c3C2=O)CC1`, “inactive”; as for `COC(=O)C(Cc1c[nH]c2ccccc12)NC(=O)CCNC(=O)c1ccco1` (centres undefined), “inactive”. Same read-out and setting: as for `CSc1ncnc2c1ncn2CCCNCC(C)c1ccccc1` (centres undefined), the entry is “inactive”.

Take `CCCCn1c(SCC(=O)NCC2CCCO2)nc2ccc(N3CCOCC3)cc2c1=O` (centres undefined): the Potency entry was “inactive”. For the compound `O=c1[nH]cnc(O)c1C(c1ccc(F)cc1)c1c(O)nc[nH]c1=O`, the Potency entry is “inactive”.

Consider `COc1ccccc1NC(=O)C1=C(C)Nc2nc3ccccc3n2C1c1cccs1` (centres undefined), for which the Potency was 4.11 µM (active). Regarding `CC(CN1CCCCC1)c1ccccc1` (centres undefined), the Potency result is “inactive”.

Turning to `CCOc1ccc(C2/C(=C(/O)c3ccc4c(c3)CC(C)O4)C(=O)C(=O)N2CCCn2ccnc2)cc1` (centres undefined), the Potency entry was “inactive”. Consider `CC(=O)Nc1ccc(NC(=O)C2CCCN2S(=O)(=O)c2cccc(C(F)(F)F)c2)cc1` (centres undefined), for which the Potency result was “inactive”. The same measure, in the same setting: for `O=C(NC(=S)Nc1ccc(Cl)c(C(=O)O)c1)c1cncc(Br)c1` the value was “inactive”; for `Cc1cc(C)cc(NS(=O)(=O)c2ccc(-c3cc(C)no3)s2)c1`, 2.59 µM (active); for `CCOC(=O)NC(=O)CSc1nnc(SCCC(=O)O)s1`, “inactive”. The same measure, in the same setting: as for `CN(CC(=O)Nc1c(Cl)cccc1Cl)C(=O)c1ccncc1`, the entry is “inactive”; as for `COc1ccc(S(=O)(=O)NCC(c2ccco2)N2CCOCC2)cc1` (centres undefined), “inactive”; as for `CSc1ccccc1NC(=O)c1cc(Cl)sc1Cl`, “inactive”.

On to `CCOc1ccccc1N(CC)C(=O)c1cc2ccc3cccnc3c2[nH]1`, for which the Potency was 5.8 µM (active). The same measure, in the same setting: as for `NC(=O)C(Cc1ccccc1)NC(=O)C12CC3CC(CC(C3)C1)C2` (centres undefined), the entry is “inactive”.
